The text below walks through data of ChEMBL document CHEMBL1961873, “Compounds: GSK PKIS; Assays: Nanosyn kinase panel” (2012).

Experiment [1] deals with T1, Tyrosine-protein kinase ITK/TSK (Homo sapiens) (UniProt Q08881).
T1 sequence (whole entry): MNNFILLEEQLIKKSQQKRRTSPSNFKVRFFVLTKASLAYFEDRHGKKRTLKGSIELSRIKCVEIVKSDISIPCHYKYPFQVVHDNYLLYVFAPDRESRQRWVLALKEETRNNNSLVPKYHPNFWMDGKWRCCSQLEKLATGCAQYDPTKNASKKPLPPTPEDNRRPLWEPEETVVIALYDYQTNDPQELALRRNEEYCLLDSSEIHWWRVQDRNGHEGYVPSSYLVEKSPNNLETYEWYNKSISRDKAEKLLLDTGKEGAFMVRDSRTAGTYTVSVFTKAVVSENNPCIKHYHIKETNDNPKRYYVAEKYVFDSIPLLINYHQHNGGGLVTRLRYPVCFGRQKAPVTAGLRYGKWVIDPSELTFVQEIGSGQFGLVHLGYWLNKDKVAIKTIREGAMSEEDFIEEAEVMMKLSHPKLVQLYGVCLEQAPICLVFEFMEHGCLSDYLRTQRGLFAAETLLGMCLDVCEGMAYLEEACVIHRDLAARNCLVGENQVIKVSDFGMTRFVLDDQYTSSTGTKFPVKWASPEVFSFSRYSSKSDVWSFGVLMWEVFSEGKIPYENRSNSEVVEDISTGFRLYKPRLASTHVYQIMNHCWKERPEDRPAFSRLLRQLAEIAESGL
To be noted: at 1 µM.

Experiment [2] concerns the target Tyrosine-protein kinase JAK1 (Homo sapiens) (UniProt P23458). To be noted: at 0.1 µM.
For experiment [3] the target is unchanged. To be noted: at 1 µM.
The target in experiment [4] is Tyrosine-protein kinase JAK2 (Homo sapiens) (UniProt O60674). To be noted: at 0.1 µM.
Tyrosine-protein kinase JAK2 (Homo sapiens), sequence (O60674 whole entry): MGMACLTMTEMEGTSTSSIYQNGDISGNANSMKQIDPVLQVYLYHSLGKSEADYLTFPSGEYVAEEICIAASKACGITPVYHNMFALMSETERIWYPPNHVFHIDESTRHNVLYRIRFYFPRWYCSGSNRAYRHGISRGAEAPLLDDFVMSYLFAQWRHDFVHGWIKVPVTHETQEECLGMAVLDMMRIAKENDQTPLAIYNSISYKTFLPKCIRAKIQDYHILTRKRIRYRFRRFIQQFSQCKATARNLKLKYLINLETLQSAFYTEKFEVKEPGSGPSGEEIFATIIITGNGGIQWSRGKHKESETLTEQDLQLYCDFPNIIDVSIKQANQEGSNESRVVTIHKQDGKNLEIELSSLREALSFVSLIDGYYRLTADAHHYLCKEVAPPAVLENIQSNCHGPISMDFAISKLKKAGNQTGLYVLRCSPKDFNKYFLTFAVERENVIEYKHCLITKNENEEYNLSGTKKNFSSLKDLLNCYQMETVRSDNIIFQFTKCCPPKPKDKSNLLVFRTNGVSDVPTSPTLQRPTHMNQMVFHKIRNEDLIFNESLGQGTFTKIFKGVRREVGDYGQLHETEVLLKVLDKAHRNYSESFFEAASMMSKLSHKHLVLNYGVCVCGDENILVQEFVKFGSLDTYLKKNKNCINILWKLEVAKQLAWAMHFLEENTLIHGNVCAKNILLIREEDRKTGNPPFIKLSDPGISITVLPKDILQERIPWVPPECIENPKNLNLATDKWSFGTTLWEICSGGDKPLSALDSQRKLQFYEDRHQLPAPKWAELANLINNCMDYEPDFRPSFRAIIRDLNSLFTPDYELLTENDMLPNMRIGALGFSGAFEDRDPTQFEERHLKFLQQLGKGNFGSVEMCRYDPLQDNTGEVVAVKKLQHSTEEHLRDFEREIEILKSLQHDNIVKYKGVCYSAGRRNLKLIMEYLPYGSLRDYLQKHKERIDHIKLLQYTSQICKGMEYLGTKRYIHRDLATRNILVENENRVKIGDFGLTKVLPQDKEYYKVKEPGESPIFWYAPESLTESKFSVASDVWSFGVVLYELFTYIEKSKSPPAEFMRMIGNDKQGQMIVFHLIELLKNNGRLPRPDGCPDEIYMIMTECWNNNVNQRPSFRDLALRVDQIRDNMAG
For experiment [5] the target is unchanged. To be noted: at 1 µM.
Experiment [6] concerns the target T2, Tyrosine-protein kinase JAK3 (Homo sapiens) (UniProt P52333).
T2 sequence (whole entry): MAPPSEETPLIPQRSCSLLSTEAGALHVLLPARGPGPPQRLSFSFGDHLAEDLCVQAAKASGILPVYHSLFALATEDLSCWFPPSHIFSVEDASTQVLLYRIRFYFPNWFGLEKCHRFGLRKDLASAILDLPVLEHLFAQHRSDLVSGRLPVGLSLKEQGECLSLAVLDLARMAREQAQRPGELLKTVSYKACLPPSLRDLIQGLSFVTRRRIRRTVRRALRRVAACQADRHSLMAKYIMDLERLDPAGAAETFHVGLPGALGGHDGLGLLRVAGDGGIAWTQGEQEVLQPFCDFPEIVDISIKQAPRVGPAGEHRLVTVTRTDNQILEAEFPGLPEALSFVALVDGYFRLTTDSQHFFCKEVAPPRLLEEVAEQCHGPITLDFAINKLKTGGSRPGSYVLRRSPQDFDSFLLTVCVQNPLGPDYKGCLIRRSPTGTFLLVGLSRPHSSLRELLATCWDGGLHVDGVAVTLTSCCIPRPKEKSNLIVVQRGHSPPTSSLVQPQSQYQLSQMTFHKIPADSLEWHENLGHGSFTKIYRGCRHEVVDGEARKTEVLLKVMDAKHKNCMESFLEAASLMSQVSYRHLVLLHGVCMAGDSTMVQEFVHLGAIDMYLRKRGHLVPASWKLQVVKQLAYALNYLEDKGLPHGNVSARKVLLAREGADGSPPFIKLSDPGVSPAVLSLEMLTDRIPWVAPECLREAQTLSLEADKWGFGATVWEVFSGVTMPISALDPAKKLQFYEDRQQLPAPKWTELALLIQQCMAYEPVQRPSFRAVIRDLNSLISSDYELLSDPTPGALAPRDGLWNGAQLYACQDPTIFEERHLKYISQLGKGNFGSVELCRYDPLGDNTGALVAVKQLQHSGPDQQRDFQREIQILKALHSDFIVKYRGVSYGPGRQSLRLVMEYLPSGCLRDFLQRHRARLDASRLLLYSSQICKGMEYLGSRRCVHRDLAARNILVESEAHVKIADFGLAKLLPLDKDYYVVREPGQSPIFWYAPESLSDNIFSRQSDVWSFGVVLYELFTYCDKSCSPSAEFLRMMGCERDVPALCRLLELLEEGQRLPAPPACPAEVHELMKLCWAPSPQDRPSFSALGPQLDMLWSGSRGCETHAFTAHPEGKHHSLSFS
To be noted: at 0.1 µM.

Experiment [7] deals with T2, Tyrosine-protein kinase JAK3 (Homo sapiens). To be noted: at 1 µM.
Experiment [8] addresses Vascular endothelial growth factor receptor 2 (Homo sapiens) (UniProt P35968). To be noted: at 0.1 µM.
The target is the same in experiment [9]. To be noted: at 1 µM.
The target in experiment [10] is Mast/stem cell growth factor receptor Kit (Homo sapiens) (UniProt P10721). To be noted: at 0.1 µM.
Mast/stem cell growth factor receptor Kit (Homo sapiens), sequence (P10721 whole entry): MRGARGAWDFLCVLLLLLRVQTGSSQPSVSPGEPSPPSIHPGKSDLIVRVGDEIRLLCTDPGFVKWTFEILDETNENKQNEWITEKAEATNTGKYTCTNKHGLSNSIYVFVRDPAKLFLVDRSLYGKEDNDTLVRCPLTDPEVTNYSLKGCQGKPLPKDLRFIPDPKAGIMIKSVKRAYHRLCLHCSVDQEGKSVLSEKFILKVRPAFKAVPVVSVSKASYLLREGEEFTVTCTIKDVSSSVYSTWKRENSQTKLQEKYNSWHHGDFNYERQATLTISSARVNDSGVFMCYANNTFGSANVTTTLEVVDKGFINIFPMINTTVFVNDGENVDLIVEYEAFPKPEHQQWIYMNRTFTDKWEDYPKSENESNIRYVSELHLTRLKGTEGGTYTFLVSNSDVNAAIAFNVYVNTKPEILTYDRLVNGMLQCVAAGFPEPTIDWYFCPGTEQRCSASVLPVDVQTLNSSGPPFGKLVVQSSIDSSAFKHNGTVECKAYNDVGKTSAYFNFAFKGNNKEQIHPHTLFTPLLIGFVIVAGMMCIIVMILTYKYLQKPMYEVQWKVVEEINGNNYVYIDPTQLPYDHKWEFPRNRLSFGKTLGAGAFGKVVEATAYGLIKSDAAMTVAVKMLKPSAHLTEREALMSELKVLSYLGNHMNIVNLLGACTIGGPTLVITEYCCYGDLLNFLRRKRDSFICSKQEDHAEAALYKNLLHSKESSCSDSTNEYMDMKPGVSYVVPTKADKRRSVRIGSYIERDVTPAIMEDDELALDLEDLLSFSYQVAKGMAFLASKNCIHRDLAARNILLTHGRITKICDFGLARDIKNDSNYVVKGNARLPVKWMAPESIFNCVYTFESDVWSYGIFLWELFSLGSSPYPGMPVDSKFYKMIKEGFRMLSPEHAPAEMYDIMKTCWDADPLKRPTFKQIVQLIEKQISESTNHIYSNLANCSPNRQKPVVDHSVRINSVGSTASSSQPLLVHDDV
For experiment [11] the target is unchanged. To be noted: at 1 µM.
For experiment [12], the system named is Mast/stem cell growth factor receptor Kit (Homo sapiens), P10721 [D816V]. To be noted: at 0.1 µM.
Mast/stem cell growth factor receptor Kit (Homo sapiens), P10721 [D816V], sequence (P10721 whole entry D816V): as the sequence (P10721 whole entry) above, with D816V counted along it
Experiment [13] has the same test system. To be noted: at 1 µM.
Experiment [14] has as its system Mast/stem cell growth factor receptor Kit (Homo sapiens), P10721 [T670I]. To be noted: at 0.1 µM.
For experiment [15] the test system is unchanged. To be noted: at 1 µM.
The subject of experiment [16] is Mast/stem cell growth factor receptor Kit (Homo sapiens), P10721 [V560G]. To be noted: at 0.1 µM.
The test system is the same in experiment [17]. To be noted: at 1 µM.
The target in experiment [18] is Tyrosine-protein kinase Lck (Homo sapiens) (UniProt P06239). To be noted: at 0.1 µM.
Tyrosine-protein kinase Lck (Homo sapiens), sequence (P06239 2-509 limits assumed): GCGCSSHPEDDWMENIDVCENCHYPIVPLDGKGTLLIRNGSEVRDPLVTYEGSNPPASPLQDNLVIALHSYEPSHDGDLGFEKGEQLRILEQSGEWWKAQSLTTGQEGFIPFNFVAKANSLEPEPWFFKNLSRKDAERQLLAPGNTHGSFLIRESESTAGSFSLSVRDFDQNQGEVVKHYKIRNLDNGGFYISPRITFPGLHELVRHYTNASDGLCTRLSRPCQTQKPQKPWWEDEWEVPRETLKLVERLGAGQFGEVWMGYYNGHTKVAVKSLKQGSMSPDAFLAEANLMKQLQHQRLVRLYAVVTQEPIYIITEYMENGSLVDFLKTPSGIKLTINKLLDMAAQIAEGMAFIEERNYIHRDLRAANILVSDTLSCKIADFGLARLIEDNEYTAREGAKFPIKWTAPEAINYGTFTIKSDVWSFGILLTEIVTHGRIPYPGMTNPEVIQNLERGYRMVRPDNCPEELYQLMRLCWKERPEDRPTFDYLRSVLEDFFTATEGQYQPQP
For experiment [19] the target is unchanged. To be noted: at 1 µM.
Experiment [20] deals with Leukocyte tyrosine kinase receptor (Homo sapiens) (UniProt P29376). To be noted: at 0.1 µM.
Leukocyte tyrosine kinase receptor (Homo sapiens), sequence (P29376 whole entry): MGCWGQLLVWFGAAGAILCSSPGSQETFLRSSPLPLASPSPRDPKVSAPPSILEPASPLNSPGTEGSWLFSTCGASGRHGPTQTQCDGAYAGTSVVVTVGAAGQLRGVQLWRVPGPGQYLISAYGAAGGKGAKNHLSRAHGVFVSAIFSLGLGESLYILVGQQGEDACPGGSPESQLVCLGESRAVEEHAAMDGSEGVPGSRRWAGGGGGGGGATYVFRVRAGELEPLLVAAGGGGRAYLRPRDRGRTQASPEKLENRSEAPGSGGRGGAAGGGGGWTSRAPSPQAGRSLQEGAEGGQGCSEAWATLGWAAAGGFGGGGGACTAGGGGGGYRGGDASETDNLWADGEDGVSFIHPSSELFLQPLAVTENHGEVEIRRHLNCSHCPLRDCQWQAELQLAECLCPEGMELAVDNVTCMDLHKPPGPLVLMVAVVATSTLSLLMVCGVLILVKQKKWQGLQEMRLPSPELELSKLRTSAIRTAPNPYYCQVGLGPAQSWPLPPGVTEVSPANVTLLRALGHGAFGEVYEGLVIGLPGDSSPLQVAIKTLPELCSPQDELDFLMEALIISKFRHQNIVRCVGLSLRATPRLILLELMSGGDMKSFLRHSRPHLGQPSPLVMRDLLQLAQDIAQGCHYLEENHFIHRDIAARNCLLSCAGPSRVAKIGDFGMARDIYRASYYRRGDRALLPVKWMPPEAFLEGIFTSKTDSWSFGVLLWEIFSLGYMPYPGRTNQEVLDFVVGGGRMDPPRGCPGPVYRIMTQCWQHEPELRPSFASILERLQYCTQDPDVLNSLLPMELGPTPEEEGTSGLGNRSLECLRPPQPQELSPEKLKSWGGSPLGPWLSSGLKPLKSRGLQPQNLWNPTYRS

Vascular endothelial growth factor receptor 2 (Homo sapiens), sequence (P35968 whole entry): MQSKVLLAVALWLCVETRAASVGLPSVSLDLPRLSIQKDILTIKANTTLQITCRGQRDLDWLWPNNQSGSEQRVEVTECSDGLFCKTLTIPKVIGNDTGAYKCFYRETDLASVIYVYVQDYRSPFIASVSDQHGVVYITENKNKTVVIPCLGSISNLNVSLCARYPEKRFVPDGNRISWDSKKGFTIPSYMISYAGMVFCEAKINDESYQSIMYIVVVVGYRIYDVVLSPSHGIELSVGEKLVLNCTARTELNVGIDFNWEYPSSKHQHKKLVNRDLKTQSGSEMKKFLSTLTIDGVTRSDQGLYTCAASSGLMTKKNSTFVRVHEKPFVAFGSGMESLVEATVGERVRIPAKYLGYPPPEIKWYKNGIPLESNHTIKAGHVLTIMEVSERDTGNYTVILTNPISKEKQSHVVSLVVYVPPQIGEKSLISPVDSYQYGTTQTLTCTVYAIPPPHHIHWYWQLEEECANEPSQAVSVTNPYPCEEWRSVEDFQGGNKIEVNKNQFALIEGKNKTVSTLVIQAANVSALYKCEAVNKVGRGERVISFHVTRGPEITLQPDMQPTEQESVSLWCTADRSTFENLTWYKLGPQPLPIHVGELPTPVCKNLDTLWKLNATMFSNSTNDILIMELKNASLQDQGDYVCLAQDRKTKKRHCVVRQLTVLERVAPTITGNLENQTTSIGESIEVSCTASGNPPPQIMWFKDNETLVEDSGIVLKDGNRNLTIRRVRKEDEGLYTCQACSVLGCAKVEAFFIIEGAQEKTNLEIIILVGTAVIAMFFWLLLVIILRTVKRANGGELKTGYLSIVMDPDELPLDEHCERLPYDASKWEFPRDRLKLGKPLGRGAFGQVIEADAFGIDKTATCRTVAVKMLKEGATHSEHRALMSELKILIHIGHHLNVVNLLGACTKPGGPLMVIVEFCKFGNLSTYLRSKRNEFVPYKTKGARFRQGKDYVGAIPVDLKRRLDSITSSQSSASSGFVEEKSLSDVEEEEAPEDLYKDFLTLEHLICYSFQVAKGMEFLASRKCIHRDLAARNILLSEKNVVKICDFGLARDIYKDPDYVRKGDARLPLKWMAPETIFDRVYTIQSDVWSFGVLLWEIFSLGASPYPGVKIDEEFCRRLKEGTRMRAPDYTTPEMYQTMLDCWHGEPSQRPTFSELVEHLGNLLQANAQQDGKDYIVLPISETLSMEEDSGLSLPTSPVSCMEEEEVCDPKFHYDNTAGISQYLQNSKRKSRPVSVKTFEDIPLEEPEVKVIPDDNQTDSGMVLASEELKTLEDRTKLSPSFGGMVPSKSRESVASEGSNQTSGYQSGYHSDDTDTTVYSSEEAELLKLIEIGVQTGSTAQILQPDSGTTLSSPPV
Mast/stem cell growth factor receptor Kit (Homo sapiens), P10721 [V560G], sequence (P10721 whole entry V560G): as the sequence (P10721 whole entry) above, with V560G counted along it
Mast/stem cell growth factor receptor Kit (Homo sapiens), P10721 [T670I], sequence (P10721 whole entry T670I): as the sequence (P10721 whole entry) above, with T670I counted along it

As a reminder, the inhibition is the drop in the measured response relative to a control, in per cent. As to `O=C1NC(=O)C(c2ccccc2Cl)=C1Nc1cccc(O)c1`, the inhibition in [1] came to 2.08%; in experiment [2] it was 3.43%; in [3] it was 0.51%; in experiment [4], 2.97%; in experiment [5], 4.56%; in experiment [6] it was 0.39%. In addition, the inhibition turned out to be 21.8% in experiment [7]; 4.45% in experiment [8]; 6.91% in experiment [9]; 0.48% in [10]; 0.62% in experiment [11]; 2.13% in experiment [12]. Moreover, the inhibition is 2.69% in experiment [13]; -1.05% in experiment [14]; -0.04% in experiment [15]; 0.38% in experiment [16]; 1.68% in [17]; 2.08% in [18]. For the same molecule, the values for the inhibition in experiment [19] and in experiment [20] were 5.21% and 0.86%, respectively.

On to `CC(=O)Nc1cccc(C#Cc2cncnc2Nc2ccc(OCc3cccc(F)c3)c(Cl)c2)n1`, for which the inhibition is 0.33% in experiment [1]; 3.25% in experiment [2]; 14.8% in [3]; -1.97% in experiment [4]; -0.27% in experiment [5]; 2.07% in [6]. The inhibition in [7] was 2.66%; in experiment [8], -2.26%; in [9], 2.74%; in experiment [10], -0.74%; in [11], 2.11%; in experiment [12] it was -0.94%. The inhibition in experiment [13] is 3.5%; in [14], -1.12%; in experiment [15], 0.59%; in [16] it was 2.08%; in [17], 4.22%; in [18], 1.9%. The values for the inhibition in experiment [19] and in experiment [20] were 1.84% and -0.61%, respectively.

For `CCn1c(-c2nonc2N)nc2c(C#CC(C)(C)O)nc(OC[C@@H](N)c3ccccc3)cc21`, the inhibition in [1] is 0.95%; in experiment [2], -3.77%; in experiment [3], 2.1%; in experiment [4], 0.33%; in experiment [5], 6.32%; in experiment [6], 1.24%. The inhibition in [7] is 4.39%; in [8], 35.1%; in experiment [9], 71.2%; in experiment [10], -1.3%; in experiment [11], 2.86%; in experiment [12] it was -1.77%. Also, the inhibition is 1.93% in [13]; -1.49% in [14]; -0.45% in experiment [15]; 2.19% in experiment [16]; 2.43% in experiment [17]; -1.85% in [18]. In addition, the inhibition in experiment [19] was 0.18%; in experiment [20], 0.55%.

Take `CCn1c(-c2nonc2N)nc2ccncc21`: the inhibition is 0.76% in [1]; 1.34% in experiment [2]; 6.51% in [3]; 0.33% in experiment [4]; 0.91% in experiment [5]; -1.14% in experiment [6]. Moreover, the inhibition was 2.73% in experiment [7]; 1.87% in [8]; 2.46% in [9]; -0.66% in [10]; -2.36% in [11]; -0.01% in experiment [12]. Further, the inhibition is -2.39% in experiment [13]; 0.62% in experiment [14]; 3.05% in [15]; -0.14% in experiment [16]; -0.33% in experiment [17]; 1.33% in experiment [18]. Moreover, the inhibition in experiment [19] was 2.29%; in experiment [20], 1.29%.

For `COc1cccc(-n2ncc3c(N/N=C/c4cccc(F)c4)ncnc32)c1`, the inhibition in experiment [1] is -2.13%; in experiment [2] it was 2.37%; in [3], 2.01%; in experiment [4], 1.22%; in experiment [5], 1.44%; in experiment [6], -4.29%. In addition, the inhibition was 0.79% in experiment [7]; 10.1% in experiment [8]; 34.1% in experiment [9]; 3.25% in [10]; 14.1% in experiment [11]; 4.05% in experiment [12]. Further, the inhibition in experiment [13] is 1.87%; in experiment [14] it was 2.67%; in [15], 7.07%; in experiment [16], -0.18%; in experiment [17] it was -1.44%; in experiment [18], 7.82%. Further, the values for the inhibition in experiment [19] and in experiment [20] were 40.9% and 0.92%, respectively.

On to `CS(=O)(=O)CCN(CC#N)Cc1ccc(-c2ccc3ncnc(Nc4ccc(OCc5cccc(F)c5)c(Cl)c4)c3c2)o1`, for which the inhibition was -3.44% in experiment [1]; 0.62% in experiment [2]; 1.2% in [3]; 1.36% in [4]; 1.26% in experiment [5]; -5.68% in [6]. Moreover, the inhibition in [7] is -5.16%; in experiment [8], 4.09%; in experiment [9], 7.7%; in experiment [10], -0.23%; in [11] it was 0.7%; in experiment [12] it was 3.19%. The inhibition in experiment [13] was 2.53%; in experiment [14], 2.04%; in [15], 0.88%; in [16], -0.55%; in experiment [17], -2.04%; in [18], -1.83%. In addition, the inhibition in [19] is -3.92%; in experiment [20], 1.4%.
